Source: PubChem BioAssay (National Center for Advancing Translational Sciences (NCATS))
A selection: hits, their analogues and other compounds. The true share with any hit is near 11%.
NPR1 antag: antagonists of human natriuretic peptide receptor Npr1 | P16066 | HEK293 hNpr1 GloSensor cGMP, ANP-stimulated luminescence | actives 1.6% (n = 76,000) | Potency, µM (titrated, usually from 46.3 µM), actives largely listed as inhibitors; calls by dose curve; further: nearly all actives have a fitted effect of over 60% in size
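HEK293 cells stably expressing human Npr1 and cGMP GloSensor pGS-40F, loaded 2 h with 2% GloSensor reagent, given compound 30 min at room temperature. Luminescence read before and 20 min after 0.1 nM hNppA.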
HEK293 tox: HEK 293 cell cytotoxicity; HEK 293 viability, ATP luminescence (CellTiter-Glo), 48-72 h; Potency, µM (highest dose often 115 µM), most hits filed as inhibitors; actives 6.6% (n = 94,000); further: nearly all actives have a fitted effect of over 60% in size
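Read-out: CellTiter-Glo ATP luminescence. Cells: HEK 293, 250 cells/well. Exposure: 48 or 72 hr, 37 degree Celsius.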
Luciferase inh: blocks purified firefly luciferase enzyme activity | purified P. pyralis luciferase, luminescence, biochemical | P08659 | Potency, µM (top dose mostly 115 µM), hits mostly inhibitors | actives 2.5% (n = 76,000); further: nearly all actives have a fitted effect of over 65% in size
Target sequence (P08659 whole entry, looked up): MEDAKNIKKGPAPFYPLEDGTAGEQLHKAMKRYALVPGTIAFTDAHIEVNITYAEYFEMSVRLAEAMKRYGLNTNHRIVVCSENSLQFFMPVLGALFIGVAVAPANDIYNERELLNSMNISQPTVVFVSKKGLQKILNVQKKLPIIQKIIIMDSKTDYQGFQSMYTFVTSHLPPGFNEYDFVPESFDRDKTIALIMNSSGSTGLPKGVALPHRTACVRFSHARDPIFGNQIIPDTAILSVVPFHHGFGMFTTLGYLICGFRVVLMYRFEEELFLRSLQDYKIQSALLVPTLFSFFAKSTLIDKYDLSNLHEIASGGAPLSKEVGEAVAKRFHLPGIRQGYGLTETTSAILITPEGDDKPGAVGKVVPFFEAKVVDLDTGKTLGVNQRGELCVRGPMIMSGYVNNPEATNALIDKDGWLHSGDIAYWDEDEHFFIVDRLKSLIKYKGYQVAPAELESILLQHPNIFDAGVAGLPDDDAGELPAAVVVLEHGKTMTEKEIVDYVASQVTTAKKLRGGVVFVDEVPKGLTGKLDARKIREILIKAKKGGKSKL
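Luminescence read by CCD imaging after purified firefly luciferase (10nM final) was added to substrate buffer holding 10uM D-luciferin and 10uM ATP, pH 7.5, pre-dosed with compound.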
3T3 cytotox: NIH 3T3 cell cytotoxicity. NIH 3T3 viability, CellTiter-Glo ATP luminescence, 48-72 h. Potency, µM (top dose mostly 96.7 µM), usual class: inhibitors. actives 4.3% (n = 94,000). AID 1345082; further: nearly all actives have a fitted effect of over 55% in size
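Mouse fibroblast NIH 3T3 cells, 400 per well, received compound via pintool and were incubated for 48 or 72 hr prior to CellTiter-Glo ATP luminescence measurement.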
Numbers stand for hits; . = inactive; ? = inconclusive; / = not tested or not shown; ! = not active in a repeat. Unless noted, the call rests on the fitted dose curve; in most records, active means well fitted curve in the direction sought with a large enough effect; inconclusive means small, poorly fitted or top-dose-only effect, or another doubt; inactive means no such curve, though single readings can be large; an effect the other way counts as inactive or inconclusive.

SMILES	NPR1 antag	HEK293 tox	Luciferase inh	3T3 cytotox
CN(Cc1cnc2ccccn12)C(=O)c1cc(COc2ccc(F)cc2F)on1	?	?	.	?
CSc1ccc(CNC(=O)c2noc(-c3ccc(F)cc3)n2)cc1	.	.	28µM	?
Cn1cc(-c2cc(=O)c3ccnc(NCc4ccc5c(c4)OCO5)c3o2)cn1	.	?	?	25.1µM
COC(=O)N1CCc2nc(C)nc(-c3ccc(OC)cc3)c2C1	/	.	/	.
CSc1ccc(-c2cccc(CN3CCC(NC(=O)c4ccccc4Cl)CC3)c2)cc1	/	40µM	/	?
CCOC(=O)CN1C(=O)CN(S(C)(=O)=O)CCC(OC)c2ccccc21 (centres undefined)	/	.	/	?
c1ccc(-c2ccc3ncc(Nc4ccccn4)n3n2)cc1	.	?	.	?
CC(c1ccon1)N(C)C(=O)c1csc2nc(-c3cccc(C(F)(F)F)c3)cn12 (centres undefined)	.	?	.	?
O=C(NCc1ccc(Cl)cc1)C1CCN(c2nccc(Nc3ccccc3F)n2)CC1	/	18µM	/	28µM
NC(=O)Cn1ccc2cc(OCC3CCN(c4cc(NC5CC5)ncn4)CC3)cnc21	17.8µM	25.1µM	?	?
COc1ccc(-c2ccc3nc(-c4ccccc4)oc3c2)c(OC)c1OC	.	45µM	.	?
COc1ccc(C2(C(=O)N3CCCN(c4cc(-c5ccc(C)c(C)c5)[nH]n4)CC3)CC2)cc1	?	25µM	.	32µM
CCOC(=O)CN1C(=O)CN(C(=O)c2cc3ccccc3s2)CCC(OC)c2ccccc21 (centres undefined)	/	?	/	.
Cc1cccc(S(=O)(=O)Nc2cccn3nc(C4CCC4)nc23)c1	.	?	.	45µM
Cc1nc(C)c(C(=O)NCCc2ncc(C)n2C2CCCC2)s1	/	.	/	.
COc1ccc2nc([C@H]3CCN(Cc4ccccc4F)C3)[nH]c2c1	.	?	.	?
CO[C@H]1CN(C2CCN(C(=O)Cn3nc(C(F)(F)F)cc3C)CC2)[C@H]1c1cccnc1	/	.	/	.
COc1ccccc1N1CCN([C@@H]2[C@H](O)[C@H](CO)O[C@@H]2CN)CC1	.	.	.	.
CN(C)CCN(C)C(=O)c1ccc2c(c1)NC(C)(COc1ccccc1)CO2 (centres undefined)	.	?	.	89.1µM
COc1ccc(CC(=O)N2Cc3ccccc3CC23CCCN(C(=O)CCN)C3)cc1 (centres undefined)	/	.	/	?
COc1ccccc1-c1ccc(CN2CCN(c3cc(Cl)ncn3)C(=O)C2)cc1	.	45µM	.	?
COc1cc(OC)cc(C(=O)NC2CCCN(c3cc(-c4ccccc4)[nH]n3)C2)c1 (centres undefined)	.	40µM	25µM	?
O=C1[C@H]2CC[C@H](CN(Cc3ccc(-n4ccnc4)cc3)C2)N1CC1CCC1	?	?	.	39.8µM
CC1(c2ccccc2)N(Cc2ccccc2)C(=O)OC12CCN(C(=O)Cc1ccc(O)cc1)CC2 (centres undefined)	.	?	.	6.31µM
Cc1cccc2c(C3CCN(S(=O)(=O)c4cc(F)c(F)cc4Cl)CC3)c[nH]c12	.	?	.	32µM
SMILES	NPR1 antag	HEK293 tox	Luciferase inh	3T3 cytotox
COc1ccccc1NC(=O)c1cc2c(N3CCSCC3)nc(C)cn2n1	.	50µM	.	.
O=C1N(CCc2ccccc2)c2ccccc2C12CCN(Cc1ccncc1)C2 (centres undefined)	?	35.5µM	.	35.5µM!
CC(=O)N1CCC2(CC1)OC(=O)N(Cc1ccc(O)cc1)C2(C)c1ccccc1 (centres undefined)	.	.	.	?
COc1ccc(F)cc1-c1cccc(C(=O)NCC(=O)N2CCN(C(C)=O)CC2)c1	/	?	/	.
Cc1cn2nc(C(=O)NCCC3=CCCCC3)cc2c(N2CCCC2)n1	.	.	.	?
COC(=O)c1c(S(=O)(=O)N2CCCCCCC2)sc2c1CCN(C(=O)C1CC=CCC1)C2 (centres undefined)	.	44.7µM	.	?
COCCCNc1nc(-c2c(C)noc2C)cc2cc(C(C)C)oc12	.	89µM	.	?
CNC(=O)[C@@H]1[C@@H](O)C(=O)N(C)C12CCN(C(=O)Cc1cccs1)CC2	/	.	/	?
CCc1nc2c(c(-c3ccc(O)cc3)n1)CN(C(=O)C1CCCC1)CC2	/	40µM	/	?
Cc1noc2c(NCC3CCOCC3)cc(-c3ccc(Cl)cc3)nc12	.	100µM	.	?
COc1ccccc1-c1cccc(CN2CCCC(C(=O)NCC(F)F)C2)c1 (centres undefined)	/	40µM	/	?
Cc1nc(CN2C[C@H](C(=O)Nc3cccc(F)c3)C[C@@H]2c2ccc(F)cc2)cs1	.	39.8µM	.	39.8µM
O=C(c1ccc2c(c1)OCO2)N1CCCC1c1nnc2n1CCNC2 (centres undefined)	/	.	/	.
Cc1nn(-c2ccc(C(F)(F)F)cc2)c(C)c1[C@@H]1C=C[C@@H](NC(=O)Nc2ccccc2)C1	?	50µM	13µM	32µM
Cc1ccc(CN(C)Cc2ccc(-c3ccccc3)cc2)cc1	.	?	.	?
COc1ccc(-c2cc(C(=O)NC3CCC3)c3cnn(C)c3n2)cc1	/	.	/	.
O=C(NC1CN(c2ccnc3ccnn23)C1)C1CCCC1	/	.	/	.
COc1cc(C)c(-c2nc(CN3CCOC(CCN)C3)c(C)o2)cc1C (centres undefined)	.	45µM	.	?
CC(C)CN1CCN(C(=O)CCC[C@H]2NC[C@@H]3C[C@H]2CN(Cc2ccccc2)C3)CC1	.	.	.	.
O=C(NCc1cccnc1)c1ccc2nnc(-c3cc(C(F)(F)F)cc(C(F)(F)F)c3)n2c1	/	.	/	.
CN(C)C(=O)NCCNC(=O)c1cccc(-c2ncccc2C#N)c1	/	.	/	.
COc1ccccc1-c1[nH]nc2ncc(C(=O)N3CCC(c4ccccc4)CC3)nc12	?	?	.	?
CC1(NC(=O)C2CC2)CN(Cc2nc(-c3cccc(N4CCOCC4)c3)cs2)C1	.	?	40µM	.
Cc1ccc(Cc2nc(C3CC(=O)N(c4ccc(Cl)cc4)C3)no2)cc1 (centres undefined)	.	?	.	?
COc1ccc(C(=O)N2CCC(=O)N(CCC#N)C[C@H]3COc4ccccc4[C@H]32)cc1	/	.	/	?
Cc1ccc(C2Cn3cnc(C(=O)N4CCC(C(=O)NC(C)c5ccccc5)CC4)c3CO2)cc1 (centres undefined)	.	.	28.2µM	.
O=C(Nc1cccc(-c2ccco2)c1)C1CCN(Cc2ccc(CO)o2)CC1	.	?	.	.
